Assay outcomes deposited in PubChem BioAssay by National Center for Advancing Translational Sciences (NCATS).
Pf growth 48h: inhibits P. falciparum growth in the first generation, 48 h; hit rate 5.9% among 310,000; Potency, µM (doses to about 28.7 µM), actives largely listed as inhibitors; P. falciparum luciferase growth in erythrocytes, 48 h; AID 504832
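First compound was added to culture medium, then infected red cells at 0.1% parasitemia and 2% hematocrit (final). After incubation at 37 C under 5% CO2, luciferase detection reagent was dispensed and light output recorded.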
Pf growth 96h: P. falciparum growth inhibition at 96 hours | P. falciparum luciferase reporter growth, 96 h | Potency, µM (series often up to 28.7 µM), most hits filed as inhibitors | hit rate 6.9% among 320,000
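Two parasite generations (96 h, 37 C, 5% CO2) of compound exposure in infected erythrocytes (0.05% parasitemia, 2% hematocrit). Luciferase-reporter P. falciparum; decreased luminescence indicates inhibited growth, aimed at apicoplast-acting delayed death.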
AMA1 RON2 block: inhibitors of Plasmodium falciparum AMA1-RON2 interaction. hit rate 0.2% among 360,000. Potency, µM (highest dose often 58.2 µM), hits mostly inhibitors. AlphaScreen AMA1-biotinylated RON2 peptide binding; note: nearly all actives have a fitted effect of over 45% in size
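AMA1 (3D7) with his tag at 25 nM final met compounds first, then biotinylated RON2 peptide at 25 nM; detection used donor plus acceptor beads, 10 µg/mL apiece, read by AlphaScreen after 30 min at room temperature.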
Cycloheximide cs: counter-screen for Shiga toxin inhibitors: cycloheximide protein synthesis inhibition. cell reporter, cycloheximide protein synthesis inhibition counterscreen. max response, %. hit rate 12% among 300,000; in the data active = max response mostly above about 13%, no sharp cut-off; inactive = mostly below about 14%; note: read at 38.3 µM for the half of the compounds with a filed dose
Shiga inhibitor: blocks Shiga toxin action in Vero cells. Vero cells, Shiga toxin protein synthesis inhibition reporter. inhibition, % at 38.7 µM. hit rate 9.2% among 290,000; in the data active = inhibition mostly above about 28%, no sharp cut-off; inactive = mostly below about 43%
SARS PLpro yeast: SARS-CoV PLP inhibition in yeast. Potency, µM (doses to about 32.9 µM), actives largely listed as activators. S. cerevisiae expressing SARS-CoV PLpro, growth rescue. hit rate 0.19% among 330,000; calls by dose curve; note: nearly all actives have a fitted effect of over 55% in size
Large screens that a line does not name were inactive; ! = not confirmed by another sample. Compounds with a hit are over-represented: about 19% of the library has one in this group of screens. Unless noted, calls come from the whole dose curve; as a rule, active = well fitted curve in the direction sought with a large enough effect; inconclusive = small, poorly fitted or top-dose-only effect, or another doubt; inactive = no such curve, though single readings can be large; an effect the other way counts as inactive or inconclusive.

COc1ccc(N2CCN(CCCNS(=O)(=O)c3c(C)noc3/C=C/N(C)C)CC2)cc1	Pf growth 48h 2.9µM, Pf growth 96h inconclusive (no result: AMA1 RON2 block)
Clc1ccccc1Nc1ncnc(-n2cccc2)n1	Cycloheximide cs 62, Shiga inhibitor 131
Cc1nn(C)c(C)c1S(=O)(=O)Nc1ccc2c(c1)OCO2	none
CCC(=O)Nc1nc2ccccc2n1Cc1ccc(C)cc1	Pf growth 48h 2.9µM
CN(C)CC/C=C1/c2ccccc2COc2ccccc21	none (no result: Pf growth 48h, Pf growth 96h, AMA1 RON2 block)
CN1CCc2cccc3c2[C@H]1Cc1ccc(O)c(O)c1-3	Pf growth 48h 2.9µM, Pf growth 96h 2.3µM!, AMA1 RON2 block 10µM
CCCCC(=O)N(C)c1c(CC)nc2c(OCC(N)=O)cccn12	none (no result: Pf growth 48h, Pf growth 96h, Cycloheximide cs, Shiga inhibitor, SARS PLpro yeast)
COc1ccccc1NC(=O)C[n+]1ccccc1C	none
NC(=O)c1cc(NC(=O)c2cc(Br)c(Br)s2)cc(C(N)=O)c1	Pf growth 96h 8.3µM
CC(C)C(OC(=O)c1ccccc1)c1nccc2ccccc12 (centres undefined)	Cycloheximide cs 49, Shiga inhibitor 86
C/C(=N\NC(=O)c1ccncc1)c1cc2ccccc2o1	none
Cc1ccc(Nc2ncnc(-n3cccc3)n2)cc1Cl	Cycloheximide cs 32, Shiga inhibitor 80
COc1cc(C(=O)Nc2ccc(Nc3ccccc3)cc2)cc(OC)c1OC	Pf growth 96h 13µM, AMA1 RON2 block inconclusive
CN(C)CCC=C1c2ccccc2C(C)(C)c2ccccc21	Pf growth 48h inconclusive, Pf growth 96h 6.75µM (no result: AMA1 RON2 block, Cycloheximide cs, Shiga inhibitor, SARS PLpro yeast)
C=CCn1c(-c2ccccc2)n[nH]c1=S	Pf growth 96h inconclusive
CN(CC(=O)Nc1ccccn1)S(=O)(=O)c1ccc(Cl)cc1	Pf growth 96h inconclusive
Oc1ccc(Cl)cc1C(C#Cc1ccccc1)N1CCOCC1 (centres undefined)	Pf growth 48h inconclusive, Pf growth 96h 10.4µM
Cc1ccc(NC(=O)CS(=O)Cc2nc(-c3ccc(C)cc3)oc2C)cc1 (centres undefined)	none (no result: Pf growth 48h)
CC1(C(=O)NS(=O)(=O)Cc2ccccc2C(F)(F)F)CCN1C(=O)c1ccco1 (centres undefined)	none (no result: Pf growth 48h, Pf growth 96h, Cycloheximide cs, Shiga inhibitor, SARS PLpro yeast)
O=C(O)c1ccc2c(c1)C(=O)N([C@@H](Cc1ccc(O)cc1)C(=O)O)C2=O	none (no result: AMA1 RON2 block)
Cc1ccccc1S(=O)(=O)NC(=O)C1(C)CCN1C(=O)C1(c2ccccc2)CC1 (centres undefined)	none (no result: Pf growth 48h, Pf growth 96h, Cycloheximide cs, Shiga inhibitor, SARS PLpro yeast)
O=C(NN=C1CCCCCCC1)C(=O)NC1CCCCC1	Pf growth 96h inconclusive
N#Cc1ccc2[nH]c(CO)c(-c3ccccc3)c2c1	none
O=C(N[C@@H](Cc1ccc(O)cc1)C(=O)O)c1ccncc1	none (no result: Pf growth 48h, Pf growth 96h, Cycloheximide cs, Shiga inhibitor, SARS PLpro yeast)
CCOc1ccc(C(C(=O)NCC2CCCO2)N(C(=O)c2snc(C(N)=O)c2N)c2cccc(F)c2)cc1 (centres undefined)	Pf growth 48h 13.1µM
Cc1cc(NNC(=O)Nc2cccc(Cl)c2)nc2c1c(C)nn2C	Pf growth 96h inconclusive (no result: AMA1 RON2 block)
CSCc1ccc(C(=O)NC(C)c2ccc(-n3ccnc3)cc2)cc1 (centres undefined)	Pf growth 96h inconclusive, Cycloheximide cs 18
Cc1nnc(SCC(=O)N2c3ccccc3CC2C)[nH]c1=O (centres undefined)	none
C[C@H](CO)N1C[C@H](C)[C@@H](CN(C)C(=O)c2ccc3ccn(C)c3c2)OCc2cn(nn2)CCCC1=O	none (no result: Pf growth 48h, Pf growth 96h, Cycloheximide cs, Shiga inhibitor, SARS PLpro yeast)
Cc1ccc(CN2CCN(C(=O)C3CCCO3)CC2)cc1 (centres undefined)	none (no result: Pf growth 96h)
Nc1ncnc(Nc2ccccc2Cl)n1	Cycloheximide cs 17
CN(Cc1cnn(-c2ccccc2)c1)C(=O)C1CCC(=O)N(C2CC2)C1 (centres undefined)	none
Cc1cccc(NC(=O)c2cccs2)n1	Cycloheximide cs 37.5, Shiga inhibitor 78.1
COc1cccc(-c2nnc(SCC(=O)NCc3ccc4c(c3)OCO4)n2Cc2ccco2)c1	Pf growth 96h 6.6µM (no result: Pf growth 48h)
O=C(NN=C1CCCCCC1)NC1CCCCC1	Pf growth 96h inconclusive, Cycloheximide cs 30, Shiga inhibitor 51
CCC(CC)C(=O)Oc1c(Sc2ccccc2[N+](=O)[O-])c(C)nn1C(C)(C)C	Pf growth 48h 9.3µM, Pf growth 96h inconclusive
Cc1ccc(CSCC(=O)Nc2ccc(N3CCOCC3)cc2N2CCOCC2)cc1	Pf growth 48h 5.22µM, Pf growth 96h inconclusive (no result: Cycloheximide cs, Shiga inhibitor)
COc1ccc(C(C(=O)NCC2CCCO2)N(Cc2cccs2)C(=O)c2snc(C(N)=O)c2N)cc1OC (centres undefined)	Pf growth 48h inconclusive, Pf growth 96h inconclusive
COc1ccc2cc(CN(CC3CCCO3)S(=O)(=O)c3ccccc3Cl)c(=O)[nH]c2c1 (centres undefined)	Pf growth 96h inconclusive (no result: Pf growth 48h)
CN(C)C(=O)CSc1nnc(C23CC4CC(CC(C4)C2)C3)o1	Cycloheximide cs 15.2 (no result: Pf growth 96h)
Clc1ccc2ncc(-c3nnnn3-c3ccccc3)c(-c3ccccc3)c2c1	Pf growth 48h inconclusive, Pf growth 96h inconclusive
C=CCn1cc(C(=O)NCCCOCC)c(=O)c2cc(S(=O)(=O)N(CC)CC)ccc21	Pf growth 48h inconclusive
CC(Oc1cc2oc(=O)c3c(c2cc1Cl)CCC3)C(=O)NCCN1CCOCC1 (centres undefined)	none
Cc1ccccc1OCC(=O)Nc1cccc2nsnc12	Pf growth 96h inconclusive
Cc1ccc(C)c(S(=O)(=O)NC(CC(C)C)C(=O)O)c1 (centres undefined)	Pf growth 48h inconclusive
CCOc1ccccc1CNc1ncnc2ccc(-c3c(C)noc3C)cc12	Pf growth 48h inconclusive, Pf growth 96h inconclusive, Cycloheximide cs 30.1 (no result: AMA1 RON2 block)
O=C(NC1(C(F)(F)F)N=C(c2ccccc2)NC1=O)c1ccccc1F (centres undefined)	none
COc1cc(/C=C(\NC(=O)c2cc(OC)c(OC)c(OC)c2)C(=O)NC(C(=O)O)c2ccccc2)cc(OC)c1OC (centres undefined)	Pf growth 96h 13µM
COc1cc(S(=O)(=O)N(Cc2ccc(C)cc2)C2CCCCC2)ccc1-n1cnnn1	Pf growth 48h 5.9µM (no result: Pf growth 96h)
C/C(=N\NC(=O)c1ccco1)c1cc(Cl)sc1Cl	Cycloheximide cs 25, Shiga inhibitor 71
COCCNC(=S)N(C)[C@H]1C[C@H]2c3cc(-c4ccccc4)ccc3CCN2C(=O)[C@H]1[C@H](C)O	none (no result: Pf growth 48h, Pf growth 96h, Cycloheximide cs, Shiga inhibitor, SARS PLpro yeast)
Cc1ccc(C(=O)OC(C)C(=O)c2cc(C)c(C)cc2C)o1 (centres undefined)	Pf growth 48h inconclusive, Cycloheximide cs 20 (no result: SARS PLpro yeast)
Nc1ncnc(Nc2cccc(F)c2)n1	none
c1ccc(COc2cccc(-c3cc4nc(NCCc5ccncc5)ccn4n3)c2)cc1	none (no result: Pf growth 48h, Pf growth 96h, Cycloheximide cs, Shiga inhibitor, SARS PLpro yeast)
NC(=O)C1CCN(C(=O)Cc2ccsc2)CC1	Pf growth 48h inconclusive, Pf growth 96h inconclusive
CC1(C(=O)NS(=O)(=O)c2ccc(Cl)cc2)CCN1C(=O)Cc1ccsc1 (centres undefined)	none (no result: Pf growth 48h, Pf growth 96h, Cycloheximide cs, Shiga inhibitor, SARS PLpro yeast)
Cc1ccc(CNC(=O)c2ccc(N3CCC4(CC3)CC(c3cccc(Br)c3)=NO4)c(NC(=O)c3cccc(C)c3)c2)cc1	Pf growth 48h inconclusive (no result: Cycloheximide cs, Shiga inhibitor)
Cc1ccc(C(=O)CSc2nnnn2-c2ccccc2)o1	Shiga inhibitor 49
